The campaign covered roughly 290,000 compounds. About 800 (0.28%) were called active.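 How the source made its calls: active means fall in fluorescence gain of 50% or more versus controls, with final raw signal at or below 3038400; inconclusive means same 50% fall but final raw signal above 3038400; inactive means fall in fluorescence gain under 50%.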 The sample as a whole holds a higher share of actives than the screen did.
Target: CAAX prenyl protease 2 (Saccharomyces cerevisiae (strain ATCC 204508 / S288c)) (UniProt Q03530)
Assay: yeast Rce1p protease inhibitors, primary screen, biochemical, fluorescence, cell-free homogeneous (AID 2563)
Details: yeast membranes, quenched prenylated peptide cleavage fluorescence

Sequence of CAAX prenyl protease 2 (Saccharomyces cerevisiae (strain ATCC 204508 / S288c)) (Q03530 whole entry, looked up): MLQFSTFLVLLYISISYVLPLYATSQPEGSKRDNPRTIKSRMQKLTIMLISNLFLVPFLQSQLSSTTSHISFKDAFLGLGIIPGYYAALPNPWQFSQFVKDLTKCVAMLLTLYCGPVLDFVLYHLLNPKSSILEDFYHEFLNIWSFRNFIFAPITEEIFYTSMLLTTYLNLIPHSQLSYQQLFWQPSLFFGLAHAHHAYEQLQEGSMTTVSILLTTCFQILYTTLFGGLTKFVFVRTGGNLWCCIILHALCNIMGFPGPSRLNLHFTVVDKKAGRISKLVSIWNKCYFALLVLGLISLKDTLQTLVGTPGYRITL

SMILES	outcome
CCOC(=O)c1c(N)n(CCN2CCOCC2)c2nc3ccccc3nc12	inactive
CCOC(=O)c1c(N)n(Cc2ccccc2)c2nc3ccccc3nc12	inactive
COc1cc(Cn2c(N)c(C(=O)NCc3ccco3)c3nc4ccccc4nc32)cc(OC)c1OC	active
COC(=O)C1=C(c2cc3ccccc3s2)C[C@@H]2CC[C@H]1N2C(=O)NCCO	inactive
Cc1cc(N2C(=O)C3CCCN3C2c2ccc(Cl)c(Cl)c2)no1 (stereo not given)	inactive
